Results: PubChem BioAssay (NCATS)
Where “and” joins values, the source holds several entries; their conditions need not be identical. Equal values may be shown once. A number with no mark means an inactive call. Records with an inconclusive call do not appear. A call without a number means that no potency is given here. Calls of active or inactive are those of the source. Unless noted, the call rests on the fitted dose curve; in most records, active means well fitted curve in the direction sought with a large enough effect; inconclusive means small, poorly fitted or top-dose-only effect, or another doubt; inactive means no such curve, though single readings can be large; an effect the other way counts as inactive or inconclusive.

Experiments:
[1] = molecular target: Cytochrome P450 2C9 (Homo sapiens) (UniProt P11712); assay: qHTS Assay for Inhibitors and Substrates of Cytochrome P450 2C9 (AID 883); further: nearly all actives have a fitted effect of over 60% in size; further: potency means the concentration at half of the fitted maximal effect
Chain of Cytochrome P450 2C9 (Homo sapiens) (P11712 whole entry, looked up): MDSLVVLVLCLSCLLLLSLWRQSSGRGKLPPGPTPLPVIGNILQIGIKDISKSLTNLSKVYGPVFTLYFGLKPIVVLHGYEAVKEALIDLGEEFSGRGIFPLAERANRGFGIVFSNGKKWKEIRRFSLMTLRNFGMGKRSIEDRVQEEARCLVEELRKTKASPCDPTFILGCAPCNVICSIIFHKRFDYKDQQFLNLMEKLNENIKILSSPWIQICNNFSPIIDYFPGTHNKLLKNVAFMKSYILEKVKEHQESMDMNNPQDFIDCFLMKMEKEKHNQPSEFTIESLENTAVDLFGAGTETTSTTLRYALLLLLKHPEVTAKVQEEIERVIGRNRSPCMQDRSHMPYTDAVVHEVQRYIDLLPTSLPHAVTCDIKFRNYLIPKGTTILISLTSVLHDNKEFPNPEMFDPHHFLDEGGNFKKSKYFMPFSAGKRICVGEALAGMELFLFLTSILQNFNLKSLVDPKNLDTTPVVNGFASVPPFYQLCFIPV
In short: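 Luminescent read-out of deoxyluciferin hydroxylation, normalized to 57uM sulphaphenazole (AC100). Reaction: 10nM enzyme, 100uM Luciferin-H (equal to KM), 25mM KPO4, 10 min compound preincubation, then 60 min with NADPH regeneration, both at 37C.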

[2] = molecular target: Cytochrome P450 2C19 (Homo sapiens) (UniProt P33261); assay: qHTS Assay for Inhibitors and Substrates of Cytochrome P450 2C19 (AID 899); further: nearly all actives have a fitted effect of over 60% in size; further: potency means the concentration at half of the fitted maximal effect
Chain of Cytochrome P450 2C19 (Homo sapiens) (P33261 whole entry, looked up): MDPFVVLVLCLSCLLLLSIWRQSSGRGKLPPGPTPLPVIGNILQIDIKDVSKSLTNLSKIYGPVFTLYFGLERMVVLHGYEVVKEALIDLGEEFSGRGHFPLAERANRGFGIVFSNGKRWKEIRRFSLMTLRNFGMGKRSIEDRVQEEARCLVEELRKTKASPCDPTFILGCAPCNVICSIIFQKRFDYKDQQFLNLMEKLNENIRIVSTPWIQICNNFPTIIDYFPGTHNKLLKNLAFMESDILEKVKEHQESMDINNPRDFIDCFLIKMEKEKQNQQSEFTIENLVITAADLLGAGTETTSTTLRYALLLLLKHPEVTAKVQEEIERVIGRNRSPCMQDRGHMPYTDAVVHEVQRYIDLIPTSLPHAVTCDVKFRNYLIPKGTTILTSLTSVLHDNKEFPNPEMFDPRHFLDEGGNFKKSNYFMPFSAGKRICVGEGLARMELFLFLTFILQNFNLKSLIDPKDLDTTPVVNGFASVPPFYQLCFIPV
In short: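 Luminescence readout of luciferin formed from 10uM Luciferin-H EGE (KM level) by 5 nM CYP2C19 in 50mM KPO4. 60 min NADPH-driven reaction at 37C after 10 min compound preincubation; data scaled to 57uM ketoconazole inhibition.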

[3] = Cell Viability - HepG2 (AID 433; calls by dose curve;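 further: potency means the concentration at half of the fitted maximal effect; potency for ATP loss meaning cytotoxicity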); conditions: qHTS
In short: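 In this qHTS format, a 40 h, 37 °C compound incubation of HepG2 cells in complete medium precedes a 20 min CellTiter-Glo step at room temperature. Tamoxifen and doxorubicin serve as positive controls; Hill-equation fits yield AC50.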

[4] = Cell Viability - NIH 3T3 (AID 541); conditions: NIH 3T3 cell viability, qHTS; activity change, negative = cytotoxicity: at 92.2 µM (top of the series); further: nearly all actives have a fitted effect of over 25% in size
In short: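 NIH 3T3 mouse embryo fibroblasts (1000 cells/well) were plated in complete medium and treated with compound for 40 hr at 37 °C. Viability was read as intracellular ATP by CellTiter-Glo luminescence; AC50 values came from Hill-equation fits of concentration-response data.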

[5] = Cell Viability - HUV-EC-C (AID 542); further: nearly all actives have a fitted effect of over 35% in size
In short: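 HUV-EC-C normal human vascular endothelial cells, 1000 cells/well, pre-incubated 5 hr at 37 °C, then exposed to compounds for 40 hr at 37 °C in complete medium. Viability measured as intracellular ATP by CellTiter-Glo luminescence; AC50 from Hill fits.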

[6] = Cell Viability - Renal Proximal Tubule (AID 545); conditions: renal proximal tubule cells viability; at 91.7 µM (top of the series), primary cells of rat origin unless noted; further: nearly all actives have a fitted effect of over 40% in size
In short: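 In this qHTS format, normal rat kidney-derived proximal tubule cells in complete culture medium receive compound titrations, then sit 40 hours at 37 °C before luciferase-based ATP quantitation; potency is reported as AC50 from concentration-response curves.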

[7] = Cell Viability - Mesenchymal (AID 546);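 further: cells exposed to compound for 40 hours before reading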
In short: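 AC50 values reflect the drop in intracellular ATP in a human kidney mesenchymal line derived from normal glomeruli. Treatment lasts 40 hr at 37 °C in complete medium, and the signal comes from CellTiter-Glo luminescence.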

[8] = Cellular Toxicity (caspase-3) HepG2 (AID 654);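 further: cells exposed to compound for 16 hours before reading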
In short: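 HepG2 cells (1500/well) in complete medium were treated with compounds for 16 hr at 37 °C. Caspase-3/7 activity was then read as luminescence from peptide-aminoluciferin cleavage. AC50 came from Hill fits, normalized to DMSO and 100 uM tamoxifen.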

[9] = Cellular Toxicity (caspase-3) HUV-EC-C (AID 656)
In short: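 Concentration-dependent caspase 3/7 induction was assessed in HUV-EC-C cells exposed for 16 hours. Data scaled between DMSO and tamoxifen (100 uM) controls.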

[10] = Cellular Toxicity (caspase-3) BJ (AID 658)
In short: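 Readout: Caspase-Glo 3/7 luminescence increase in BJ cells after 16 hr treatment at 37 °C. Staurosporine and tamoxifen served as positive controls; AC50 values came from Hill modelling of data normalized to DMSO and 10 uM staurosporine.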

[11] = Cellular Toxicity (caspase-3) MRC-5 (AID 659)
In short: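 Concentration-dependent caspase 3/7 activation is measured in human normal lung fibroblasts (MRC-5) following 16-hour treatment. AC50 values come from standard Hill-equation modeling of luminescence normalized to DMSO and 10 uM staurosporine.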

[12] = Cellular Toxicity (caspase-3) Mesangial (AID 660);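 further: cells exposed to compound for 16 h before the caspase read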
In short: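 Human renal glomerular mesangial cells (1000/well) were treated with compounds for 16 h at 37 °C in complete medium, then caspase 3/7 activity was read by Caspase-Glo luminescence. Data were normalized to DMSO and 100 uM tamoxifen; AC50 from Hill fits.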

[13] = Cellular Toxicity (caspase-3) H-4-II-E (AID 663);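 further: cells exposed to compound for 16 hr before readout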
In short: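 Apoptosis induction is scored as increased luminescence from caspase 3/7 substrate cleavage in rat hepatoma H-4-II-E cells exposed to compound for 16 hr. Activity is scaled between DMSO and 100 uM tamoxifen.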

[14] = Cellular Toxicity (caspase-3) N2a (AID 665); conditions: N2a cells, luminescence, normalized: DMSO 0%, 10 µM staurosporine 100%; at 92.2 µM (top of the series);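 further: compound exposure lasted 16 h at 37 °C before readout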
In short: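 Mouse N2a neuroblastoma cells (1500/well) were treated with compounds for 16 h at 37 °C, then caspase-3/7 activity was read by Caspase-Glo luminescence after 1 h at room temperature. Data were normalized to DMSO and 10 uM staurosporine; AC50 from Hill fits.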

[15] = Cellular Toxicity (caspase-3) NIH 3T3 (AID 666)
In short: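 Mouse NIH 3T3 fibroblasts (1000 cells/well) were treated with compound for 16 hr at 37°C in complete medium; caspase-3/7 activity was read by Caspase-Glo luminescence. Normalized to DMSO and 100 uM tamoxifen; AC50 from Hill fits.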

[16] = Cellular Toxicity (caspase-3) Renal Proximal Tubule (AID 667); conditions: renal proximal tubule cells; at 91.7 µM (top of the series), primary cells freshly taken from rat, solvent-only wells 0%, staurosporine 100% unless noted;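 further: cells exposed to compound for 16 hours at 37 °C before detection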
In short: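 Caspase-Glo 3/7 read-out, rat primary kidney proximal tubule cells. Compound exposure 16 h, 37 °C; detection after 1 h at RT. Activity scaled to DMSO and 10 uM staurosporine.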

[17] = MultiTox-Fluor Cytotoxicity Assay - LYMP1-002 - Live Cells (AID 955)
In short: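 Human lymphoblastoid LYMP1-002 cells, 2500/well in complete medium, rested 5 hr at 37 C, then exposed to compounds for 16 hr at 37 C. Live-cell protease cleavage of GF-AFC read by fluorescence (Ex/Em 405/510) after 60 min at room temperature; AC50 from Hill fits.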

[18] = qHTS Assay for Identification of Small Molecule Inducers of Hypoxia Response (AID 2120; active means well fitted curve in the direction sought with a large enough effect in the signal ratio, with a control signal flat, not every such curve was filed as active; the % refers to the signal ratio)
In short: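 HRE-beta-lactamase reporter in CellSensor HRE-bla ME-180 cells, 2500 cells/well in Opti-MEM with 0.5% dialyzed FBS; compounds tested as titration series, 17 h at 37 degrees C. CCF4 substrate 2.5 h at room temperature; AC50 from 460/530 nm ratio.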

[19] = molecular target: Tumor necrosis factor (Homo sapiens) (UniProt P01375); assay: qHTS assay to identify small molecules that stimulate Tumor Necrosis Factor-alpha (TNF-alpha) secretion (AID 651757; active means well fitted curve in the direction sought with a large enough effect in the signal ratio; the % refers to the signal ratio)
Chain of Tumor necrosis factor (Homo sapiens) (P01375 whole entry, looked up): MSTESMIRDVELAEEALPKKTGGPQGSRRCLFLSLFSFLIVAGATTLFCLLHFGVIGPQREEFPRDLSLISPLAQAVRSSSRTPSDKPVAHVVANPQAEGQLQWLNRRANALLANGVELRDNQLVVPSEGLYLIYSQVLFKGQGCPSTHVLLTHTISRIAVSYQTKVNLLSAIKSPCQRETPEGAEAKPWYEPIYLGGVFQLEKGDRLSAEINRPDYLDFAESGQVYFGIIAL
In short: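 THP-1 cells were exposed to compounds for 17 hrs at 37 C, after which secreted TNF-alpha was measured by homogeneous HTRF (TR-FRET) using cryptate- and XL665-labeled anti-TNF-alpha antibodies, read after 3 hr at room temperature.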

[20] = qHTS assay for small molecule agonists of the antioxidant response element (ARE) signaling pathway measured by Nrf2-dependant transcriptional activity - cell viability counter screen (AID 720653; active means well fitted curve in the direction sought with a large enough effect in the repeat runs; an effect the other way counts as inactive or inconclusive); conditions: ARE-bla HepG2 viability, CellTiter-Glo ATP luminescence, 16 h; hits give low values
In short: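 Cytotoxicity counter screen: intracellular ATP quantified by CellTiter-Glo luminescence in the same ARE-bla HepG2 plates, after 16 h compound exposure and a 2 h beta-lactamase substrate step.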

In the case of `O=C(c1ccco1)N1CCC[C@@]2(CCN(Cc3ccncc3)C2)C1`, the Potency [1] is reported as 3.16 µM (active) and the Potency [2] is reported as 2.51 µM (active).

With `Cc1ccccc1-c1cncnc1NCCc1cnc[nH]1` the Potency [2] was 0.0501 µM (active).

With `c1ccc(CN2CCC3(CCNCC3)CC2)cc1` the Potency [2] was 5.01 µM (active).

For `Clc1ccccc1-c1cncnc1NCCc1cnc[nH]1`, the Potency [2] was 0.0126 µM (active).

For `O=C(O)C1=CCCN(CCOC(c2ccc(C(F)(F)F)cc2)c2ccc(C(F)(F)F)cc2)C1`, the Potency [1] was 2.51 µM (active).

In the case of `COCC(=O)N1CCC2(CCCN(Cc3ccncc3)C2)CC1`, the Potency [1] is reported as 5.01 µM (active).

In the case of `O=C(Oc1ccccc1)N1CCC2(CC1)CN(Cc1ccncc1)C2`, the Potency [1] is reported as 3.16 µM (active).

For `COc1ccc2c(c1O)-c1c(OC)c(OC)cc3c1[C@H](C2)N(C)CC3`, the Potency [1] was “inactive” and the Potency [2] was “inactive”.

In the case of `CC1=NCCc2c1[nH]c1cc(O)ccc21`, the Potency [1] is reported as “inactive” and the Potency [2] is reported as “inactive”.

In the case of `ClC(Cl)=C(c1ccc(Cl)cc1)c1ccc(Cl)cc1`, the Potency [3] is reported as over 92 µM, the activity change, negative = cytotoxicity [4] is reported as 7.39% and -2.45% and the Potency [5] is reported as “inactive”. The activity change, negative = cytotoxicity [6] was -4.32% [at 91.7 µM] and -7.69% [at 91.7 µM], the outcome [7] was “inactive” and the outcome [8] was “inactive”. For the same molecule, the outcome [9] was “inactive”, the outcome [10] was “inactive” and the outcome [11] was “inactive”. For the same molecule, the outcome [12] was “inactive”, the outcome [13] was “inactive” and the caspase-3 activation [14] was 2.33% and 2.48%. The outcome [15] was “inactive”, the caspase-3 activation [16] was -10.4% [at 91.7 µM] and -6.37% [at 91.7 µM] and the outcome [17] was “inactive”. The outcome [18] was “inactive”, the outcome [19] was “inactive” and the max response [20] was 6.47% and -9.67% and -6.97%.

For `CCNc1nc(Cl)nc(NC(C)C)n1`, the Potency [3] was over 92 µM, the activity change, negative = cytotoxicity [4] was -18.4% and the Potency [5] was “inactive”. For the same molecule, the activity change, negative = cytotoxicity [6] was -6.93% [at 91.7 µM], the outcome [7] was “inactive” and the outcome [8] was “inactive”. The outcome [9] was “inactive”, the outcome [10] was “inactive” and the outcome [11] was “inactive”. The outcome [12] was “inactive”, the outcome [13] was “inactive” and the caspase-3 activation [14] was -0.492%. For the same molecule, the outcome [15] was “inactive”, the caspase-3 activation [16] was -3.87% [at 91.7 µM] and the outcome [17] was “inactive”. For the same molecule, the outcome [18] was “inactive”, the outcome [19] was “inactive” and the max response [20] was 5.56% and -9%.

In the case of `O=C(Oc1ccccc1)N1CCC2(CCN(Cc3ccncc3)CC2)CC1`, the Potency [1] is reported as 3.98 µM (active).

With `C=CCc1ccc2c(c1)OCO2` the Potency [3] was over 92 µM, the activity change, negative = cytotoxicity [4] was -6.05% and the Potency [5] was “inactive”. The activity change, negative = cytotoxicity [6] was 1.52% [at 91.7 µM], the outcome [7] was “inactive” and the outcome [8] was “inactive”. The outcome [9] was “inactive”, the outcome [10] was “inactive” and the outcome [11] was “inactive”. The outcome [12] was “inactive”, the outcome [13] was “inactive” and the caspase-3 activation [14] was -4.3%. For the same molecule, the outcome [15] was “inactive”, the caspase-3 activation [16] was -2.37% [at 91.7 µM] and the outcome [17] was “inactive”. For the same molecule, the outcome [18] was “inactive”, the outcome [19] was “inactive” and the max response [20] was -4.7%.
